This note sets out measurements from publication PMC4336329 (PLoS ONE, 2015).

Screen size: about 310,000 compounds; about 14,000 (4.5%) showed an effect of 50% or more. The effect is printed as a negative number. The sample as a whole holds a higher share of strong results than the screen did.
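Note: peak tail current of the secondary pulse compared with the same well before compound.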

For this assay, the target named is human ether-à-go-go-related gene (hERG) potassium channel (human, UniProt Q12809). The assay can be described thus: primary screen, population patch clamp on CHO cells stably expressing hERG; higher = less effect of the substance.
Sequence of human ether-à-go-go-related gene (hERG) potassium channel (Q12809 whole entry, looked up): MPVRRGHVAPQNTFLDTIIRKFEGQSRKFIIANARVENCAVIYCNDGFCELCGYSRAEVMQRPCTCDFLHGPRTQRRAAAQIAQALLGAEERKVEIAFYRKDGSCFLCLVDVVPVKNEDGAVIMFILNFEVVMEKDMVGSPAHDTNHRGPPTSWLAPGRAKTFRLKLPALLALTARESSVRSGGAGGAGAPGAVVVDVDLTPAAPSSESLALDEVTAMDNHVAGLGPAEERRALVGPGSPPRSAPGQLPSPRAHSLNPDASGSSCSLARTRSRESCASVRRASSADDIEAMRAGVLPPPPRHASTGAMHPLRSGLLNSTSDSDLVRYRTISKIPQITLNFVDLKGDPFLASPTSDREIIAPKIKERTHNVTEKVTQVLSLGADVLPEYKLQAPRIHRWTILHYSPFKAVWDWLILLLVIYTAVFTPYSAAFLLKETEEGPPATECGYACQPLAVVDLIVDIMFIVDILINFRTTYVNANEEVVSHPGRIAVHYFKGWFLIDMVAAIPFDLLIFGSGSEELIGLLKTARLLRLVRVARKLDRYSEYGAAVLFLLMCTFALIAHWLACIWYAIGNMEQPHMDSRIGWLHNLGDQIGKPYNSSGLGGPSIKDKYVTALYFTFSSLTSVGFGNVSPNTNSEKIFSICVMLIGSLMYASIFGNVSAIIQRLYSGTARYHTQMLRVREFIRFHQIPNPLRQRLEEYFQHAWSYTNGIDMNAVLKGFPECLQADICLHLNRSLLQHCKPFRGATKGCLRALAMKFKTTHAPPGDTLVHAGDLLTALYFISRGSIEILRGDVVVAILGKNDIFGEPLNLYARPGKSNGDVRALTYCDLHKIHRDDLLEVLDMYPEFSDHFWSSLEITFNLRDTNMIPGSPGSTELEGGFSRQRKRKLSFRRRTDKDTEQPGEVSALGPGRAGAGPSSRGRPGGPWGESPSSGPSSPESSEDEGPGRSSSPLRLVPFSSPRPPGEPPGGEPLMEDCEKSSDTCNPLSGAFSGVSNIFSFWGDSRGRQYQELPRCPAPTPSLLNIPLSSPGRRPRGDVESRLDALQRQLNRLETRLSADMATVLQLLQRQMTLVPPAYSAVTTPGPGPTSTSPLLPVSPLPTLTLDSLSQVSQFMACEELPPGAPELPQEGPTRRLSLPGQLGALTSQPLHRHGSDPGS
Turning to `CN(C)c1ccc(N/C=C/C(=O)C(C)(C)C)cc1`, the “hERG current change (%, negative = inhibition) at 10uM” value was 15.9%. To `CCOC(=O)c1c(S(=O)(=O)NCC(=O)Nc2ccc(F)cc2)c(C)n(C)c1C` belongs 14.5%; to `CCN(CC(=O)NCc1ccc(Cl)cc1)C(=O)CSc1ccc(Br)cc1`, -79.2%; to `Cn1cc(/C=C(\NC(=O)c2ccccc2Cl)C(=O)NCCCn2ccnc2)c2ccccc21`, 8.3%. The value for `COc1ccc(/C=C(\NC(=O)c2ccccc2)C(=O)N/N=C/c2cccnc2)cc1` was -5.03%. Turning to `O=C(COc1ccc2ccccc2c1)N1CCN(C(=O)c2cccs2)CC1`, the “hERG current change (%, negative = inhibition) at 10uM” value is -50%. The value for `CS(=O)(=O)Nc1ccc(C(=O)N2CCCCC2)cc1` was -3.35%. Consider `CCOc1ccc(NC(=O)C2CC(=O)OC2c2ccccc2)cc1` (stereo not shown), for which the “hERG current change (%, negative = inhibition) at 10uM” value is on record as 6.5%. To `COc1ccc(-n2c(-c3ccccc3[N+](=O)[O-])nc3ccccc3c2=O)cc1` belongs -68.7%. To `CCN(CC)CCCN(C(=O)c1ccco1)c1nc(-c2ccc(Cl)cc2)cs1.Cl` belongs -71.2%.

With `CCc1nc2cc(CC(=O)O)ccc2o1`, the “hERG current change (%, negative = inhibition) at 10uM” value was 8.35%. `OC1(c2ccc(F)cc2)CSC(=Nc2cccnc2)N1Cc1ccco1` (stereo not shown): the “hERG current change (%, negative = inhibition) at 10uM” value was found to be -14.2%.

`CCn1c(SCC(=O)NC2CC2)nnc1-c1cccc(OC)c1`: the “hERG current change (%, negative = inhibition) at 10uM” value is given as -66.6%. For the compound `O=C(NC(=S)Nc1cccc(-c2ccc(CO)o2)c1)c1cccs1`, the “hERG current change (%, negative = inhibition) at 10uM” value is reported as 23.7%.

For `Cc1cc(C(=O)N2CCCC(N3CCN(c4ccccc4C)CC3)C2)nc(C)n1` (stereo not shown), the “hERG current change (%, negative = inhibition) at 10uM” value was 4.27%. To `O=C(c1ccc2nc(N3CCOCC3)sc2c1)N1CCC(Cc2ccccc2)CC1` belongs -63.2%; to `CC(Sc1nnc(-c2cccnc2)o1)C(=O)NC1CCCCC1` (stereo not shown), 14.9%. In the case of `COc1cccc(CN(C)CC(=O)NCc2ccccc2Cl)c1OC`, the “hERG current change (%, negative = inhibition) at 10uM” value turned out to be -7.66%.

Turning to `COc1ccc(S(=O)(=O)N2CCCC2C(=O)Nc2nc3c(s2)CCCC3)cc1` (stereo not shown), the “hERG current change (%, negative = inhibition) at 10uM” value worked out at -14%.

With `N#CCSc1nnc(-c2ccccc2O)n1CCc1ccccc1`, the “hERG current change (%, negative = inhibition) at 10uM” value was -10.7%. On to `CCOC(=S)N/C(=N\S(C)(=O)=O)c1ccccc1`, for which the “hERG current change (%, negative = inhibition) at 10uM” value is -2.92%. Consider `OC1CCN(C(c2ccc3ncccc3c2)c2nnnn2C2CCCCC2)CC1` (stereo not shown), for which the “hERG current change (%, negative = inhibition) at 10uM” value is -31.8%. For `COC(=O)CN1C(=O)[C@@H]2[C@H](C1=O)[C@@H]1CC(C(=O)OC)=C[C@@H](C(=O)OC)[C@@H]3C1=C(C(=O)[C@@]3(C)NC(=O)c1ccccc1)[C@@H]2C`, the “hERG current change (%, negative = inhibition) at 10uM” value is on record as -2.29%. To `Cc1ccc(CNC(=O)/C=C/c2ccc(Br)o2)cc1` belongs -26.2%. With `CCOC(=O)N1CCN(S(=O)(=O)c2cc3c(cc2C)NC(=O)CO3)CC1`, the “hERG current change (%, negative = inhibition) at 10uM” value is on record as -36.2%. To `CCOC(=O)c1ccc2ncc(C(=O)OCC)c(NCCCN3CCOCC3)c2c1` belongs -47.3%; to `CC1(C)CC(NC(=O)c2ccc(Cl)c(S(=O)(=O)N(Cc3ccccc3)c3ccccc3)c2)CC(C)(C)N1`, -62.3%. As to `CC(C)n1cnc2c(NCc3ccccc3)nc(NCc3ccccc3)nc21`, the “hERG current change (%, negative = inhibition) at 10uM” value is given as 0.281%. For the compound `O=C(COC(=O)C1CCN(S(=O)(=O)c2cccc3cccnc23)CC1)c1ccc([N+](=O)[O-])cc1`, the “hERG current change (%, negative = inhibition) at 10uM” value worked out at 13.1%.

For the compound `CCOc1ccc(Cn2nnc(C(=O)NCc3ccccc3)c2N)cc1`, the “hERG current change (%, negative = inhibition) at 10uM” value amounted to 11.6%. The value for `CC1CCN(C(=O)CN2C(=O)c3cccc4cccc(c34)C2=O)CC1` was 2.37%; that for `O=C(NCCc1cccs1)C1CCC(=O)N(CCc2cccc(F)c2)C1` (stereo not shown) was -26.1%; that for `CCC(C)(C)n1nnnc1C(c1ccc2ncccc2c1)N1CCN(c2ccc(O)cc2)CC1` (stereo not shown) was -31.7%. As for `O=C(NCc1nc2ccccc2[nH]1)C1=C[C@@H](c2ccc(Br)cc2)C[C@@H](OCCCCO)O1`, the “hERG current change (%, negative = inhibition) at 10uM” value is listed as -65.9%. For the compound `Cc1cc(C)c(CN2CCC(n3nccc3NC(=O)C3CCOC3)CC2)cc1C` (stereo not shown), the “hERG current change (%, negative = inhibition) at 10uM” value is given as -19%.

On to `Oc1ccccc1CN1CCCC(N2CCc3ccccc3C2)C1` (stereo not shown), for which the “hERG current change (%, negative = inhibition) at 10uM” value was -38.8%. To `Cl.OC(COc1ccc(Cl)cc1)CN1CCN(c2ccccc2)CC1` (stereo not shown) belongs -29.7%.

As to `CC(C)Cn1c(SCC(=O)NCc2ccc(Cl)cc2)nnc1-c1cccc(S(=O)(=O)N2CCOCC2)c1`, the “hERG current change (%, negative = inhibition) at 10uM” value was -52.9%. The value for `Cc1ccc(OCC(=O)Nc2ccc(N3CCN(S(C)(=O)=O)CC3)cc2)cc1` was 17.4%; that for `CC(C)(C)c1ccc(OC(=O)c2ccc3snnc3c2)cc1` was 20.4%.

With `COCCn1nnnc1C(C(C)C)N(Cc1cccnc1)Cc1cc2cc(OC)ccc2[nH]c1=O` (stereo not shown), the “hERG current change (%, negative = inhibition) at 10uM” value is given as -29.3%. The value for `O=C(Nc1ccc(Cl)cc1F)c1cc(S(=O)(=O)N2CCCCC2)ccc1F` was -0.146%; that for `COc1ccc(S(=O)(=O)N2CCC3(CC2)OCCN3S(=O)(=O)c2ccccc2)cc1OC` was 0.907%; that for `CC(C)(C)SCCNC(=O)c1ccc(CN2CCc3ccccc3C2)cc1` was -35.1%.

In the case of `OCCCn1c(C2CCCN2c2nc(-c3ccc(F)cc3)cs2)nc2cc(C(F)(F)F)ccc21` (stereo not shown), the “hERG current change (%, negative = inhibition) at 10uM” value is reported as -21%.

As to `COc1ccc(CN(CCN)C2CC(C)N(C)CC2C)cc1.Cl` (stereo not shown), the “hERG current change (%, negative = inhibition) at 10uM” value is listed as 7.07%.
